HEK293 tox = qHTS of GLP-1 Receptor Inverse Agonists: Cytotox Screen; 0.13% of 410,000 active; HEK293 cAMP-luciferase reporter cells, luminescence, 24 h; Potency, µM (doses to about 38.3 µM), hits mostly inhibitors;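 note: loss of luciferase light is scored as toxicity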
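A 23 nL compound transfer followed 12 hours of cell culture at 37 deg C; exposure then lasted 24 hr. Luciferase assay detection reagent was dispensed and plates read for luminescence after a 12 min room-temperature wait.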
GLS inh = qHTS for Inhibitors of Glutaminase (GLS); Glutaminase kidney isoform, mitochondrial (Homo sapiens), O94925; GLS enzymatic activity, qHTS titration; Potency, µM (titrated, usually from 45.5 µM), usual class: inhibitors; 0.21% of 410,000 active
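Human kidney-isoform GLS in 45 mM KH2PO4 pH 8.2, 0.02% Tween-20, with compound, started with 1mM L-Glutamine (added stock). Glutamate oxidase/HRP/Amplex red coupled fluorescence read at start and after 30 min at RT.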
KCNH2 3.1 block = qHTS for Inhibitors of KCHN2 3.1: Mutant qHTS | Potassium voltage-gated channel subfamily H member 2, brain isoform KCNH2 3.1 (human) | U2OS KCNH2 3.1, thallium flux FluxOr; active compounds read low | activity change, % (tested at about 1.8 µM) | 0.95% of 340,000 active | AID 720553, 2013;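 active = maximum activity change below -70%; inconclusive = maximum activity change from -70% to -50%; inactive = maximum activity change above -50%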;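 note: thallium influx rate constant from kinetic fluorescence after stimulation buffer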
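Normalized rate constant (relative to positive and negative DMSO controls) derived from a 2 min kinetic fluorescence read after stimulation; U2OS cells expressing the 3.1 isoform via virus at 1.77 x 10^8 /mL.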
hERG WT inh = qHTS for Inhibitors of KCHN2 3.1: Wildtype qHTS. Voltage-gated inwardly rectifying potassium channel KCNH2 (Homo sapiens), Q12809. U2OS, BacMam KCNH2, thallium flux FluxOr; active compounds read low. activity change, % at 1.84 µM. 0.37% of 340,000 active. AID 720551, 2013;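 active = maximum activity change below -70%; inconclusive = maximum activity change between -70% and -50%; inactive = maximum activity change above -50%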
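U2OS cells were transduced with wild-type KCNH2 virus (2.03 x 10^8 / mL) for 4 h at room temperature, then cultured overnight at 37 C. Thallium flux was read with FluxOr dye. Rate constants were normalized to DMSO controls.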
GLP-1R agonist = qHTS of GLP-1 Receptor Agonists | Potency, µM (series often up to 45.6 µM), most hits filed as activators | Glucagon-like peptide 1 receptor (Homo sapiens), P43220 | 0.007% of 380,000 active | HEK293 GLP-1R CRE-luciferase, luminescence, 4-6 h; cells express a hypersensitive GLP-1R form | AID 624172, 2012
GLP-1R inv ag = qHTS of GLP-1 Receptor Inverse Agonists (Inhibition Mode); AID 624417, 2012; HEK293 GLP-1R CRE-luciferase, luminescence, 24 h; GLP-1R form is constitutively active; Potency, µM (titrated, usually from 38.3 µM), actives largely listed as inhibitors; Glucagon-like peptide 1 receptor (Homo sapiens), P43220; 1.6% of 410,000 active; note: nearly all actives have a fitted effect of over 55% in size
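GLP-1R inverse agonism mode: basal reporter luminescence in engineered HEK293 cells measured after one day of compound exposure at 37 deg C, with a 12 min room-temperature detection step.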
Hits are given with their value; . = inactive; ? = inconclusive; / = not tested or not shown. Only some compounds are listed: those with a hit (about 2.8% of all), similar ones and a draw of the others. Unless noted, calls come from the whole dose curve; as a rule, active = well fitted curve in the direction sought with a large enough effect; inconclusive = small, poorly fitted or top-dose-only effect, or another doubt; inactive = no such curve, though single readings can be large; an effect the other way counts as inactive or inconclusive.

SMILES | HEK293 tox | GLS inh | KCNH2 3.1 block | hERG WT inh | GLP-1R agonist | GLP-1R inv ag
Cc1cccc(NNC(=S)Nc2ccccc2)c1 | ? | . | . | . | . | 5.6µM
CCOc1ccc(CN2CCN(Cc3nc(C(C)C)cs3)CC2CCO)cc1 (configuration not stated) | . | . | -96 | / | . | ?
OCCCNc1cc(-c2ccnc(Nc3cccc(Cl)c3)n2)ccn1 | . | . | . | . | . | ?
CC1Sc2ccc(S(=O)(=O)CCC(=O)Nc3ccccn3)cc2NC1=O (configuration not stated) | . | . | . | . | . | .
O=C(Nc1ccccc1N1CCCCC1)c1ccco1 | . | . | . | . | . | 11µM
Cc1cc(N2CCN(S(=O)(=O)c3ccccc3)CC2)c2ccccc2n1 | . | . | . | -109 | . | .
COc1ccc(S(=O)(=O)N2CCCCCC2)cc1C(=O)N(C)Cc1ccc(C(C)(C)C)cc1 | . | . | . | . | . | 5.62µM
CN(N=Cc1ccccc1)C(=S)Nc1ccccc1 | . | 16µM | . | . | . | .
COc1cc(C(=O)N2CCc3c([nH]c4ccccc34)C2c2ccc(F)cc2)cc(OC)c1OC (configuration not stated) | . | . | / | / | / | ?
COc1ccccc1C(=O)Nc1ccnn1C1CCN(CCC(C)c2ccc(C)o2)CC1 (configuration not stated) | . | . | -98 | -104 | . | ?
Cc1cccc(NC(=O)c2ccc3c(c2)OCCO3)c1 | . | . | . | . | . | 11.2µM
O=S(=O)(NCC(c1cccs1)S(=O)(=O)c1ccccc1)c1ccc(F)cc1 (configuration not stated) | . | . | / | / | / | .
COCC(=O)Nc1ccc(Nc2ccccc2)cc1 | . | . | . | . | . | .
Cc1cccc(C)c1OC(=O)CSc1nnc(CNC(=O)c2ccccc2)o1 | . | . | / | / | / | .
COc1ccnc2c1c(=O)n(Cc1ccc(Cl)cc1Cl)c(=O)n2C | . | 11.2µM | . | . | . | .
COc1ccccc1Nc1nc(N)nc(CN2CCN(Cc3ccc4c(c3)OCO4)CC2)n1 | . | . | -110 | . | . | .
C/C(=N\Nc1ccc(Cl)c(C(=O)O)c1)c1cccc2ccccc12 | . | 11µM | . | . | . | .
Cc1nnc(SCC(=O)Nc2nc(-c3ccccc3)cs2)n1N | . | . | . | . | . | .
Cc1ccccc1CN1C(=O)c2ccccc2Sc2ccc(C(=O)NC3CCCC3)cc21 | . | . | / | / | / | .
COc1ccc2c(c1)c1c(c(=O)n(-c3ccccc3)c(=O)n1CC(=O)Nc1ccc(C)c(C)c1)n2C | . | . | / | / | . | .
CCCN(Cc1ccc(C)cc1)C(=O)c1ccc(CNS(=O)(=O)c2ccc(C(C)=O)cc2)cc1 | . | . | . | . | . | ?
O=[N+]([O-])c1ccc(NCCCNS(=O)(=O)c2ccc(Cl)cc2)c(Cl)c1 | . | . | . | . | . | 11.2µM
Cc1nn(-c2ccccc2)c(Cl)c1C(=O)Nc1nnc(C2CCCCC2)s1 | . | . | . | . | . | 8.9µM
CCC/C=C/c1ccc(CN2C(C(C)C)C(=O)N(Cc3cn(CCC4OCCO4)nn3)CCS2(=O)=O)cc1 (configuration not stated) | . | . | . | . | . | 10µM
Clc1nnc(N/N=C/c2ccccc2)c2ccccc12 | ? | . | . | . | . | ?
CCc1sc(C(=O)NC2CCN(C)CC2)cc1Br | . | . | . | . | . | 10µM

Assay outcomes as filed in PubChem BioAssay.
